Assay [1] concerns the target Glutathione peroxidase 1 (Homo sapiens) (UniProt P07203). Nature of the assay: Primary qHTS Assay for Inhibitors of Recombinant Selenoprotein Glutathione Peroxidase 1 (GPX1) (AID 1845191). Further: nearly all actives have a fitted effect of over 65% in size. On activity, negative = inhibition: on the % scale 0 is the no-effect control and ±100 the full control effect. The procedure, abridged: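 Recombinant GPX1 (10 nM final) was preincubated with compound for 30 min at room temperature, then reacted with 1 mM GSH, 0.5 mM CHP, 0.5 mM NADPH and 100 nM glutathione reductase; NADPH fluorescence (340/450 nm) was read at 0 and 15 min.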

Assay [2] has as its target Phospholipid hydroperoxide glutathione peroxidase GPX4 (Homo sapiens) (UniProt P36969). The assay can be described thus: Primary qHTS Assay for Inhibitors of Recombinant Selenoprotein Glutathione Peroxidase 4 (GPX4) (AID 1845192). Further: nearly all actives have a fitted effect of over 65% in size. Further: potency means the concentration at half of the fitted maximal effect. The procedure, abridged:
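GR-coupled readout: 100 nM GR, 1 mM GSH, 0.5 mM NADPH; NADPH fluorescence (ex 340/em 450 nm) read at t=0 and after 15 min RT. GPX4 200 nM, preincubated 30 min with compound; substrate 0.5 mM CHP.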
A general note: Quantitative high-throughput screening tests each substance at several concentrations.

Assay [3] addresses Luciferin 4-monooxygenase (Photinus pyralis) (UniProt P08659). The assay can be described thus: Primary firefly luciferase (FLuc) qHTS assay for identification of artifact compounds. (AID 1845220). Further: nearly all actives have a fitted effect of over 60% in size. The procedure, abridged:
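In this counter-screen for luciferase artifacts, test compounds met substrate (10 uM each luciferin and ATP) before 10 nM enzyme started the reaction. Light output was measured 5 min later.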

Assay [4] in a line: Primary fluorescence-based thiol-reactive (MSTI) qHTS assay for identification of artifact compounds. (AID 1845221). Further: nearly all actives have a fitted effect of over 65% in size. Further: potency means the concentration at half of the fitted maximal effect.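 On activity change, negative = thiol reactive: series mostly up to about 54 µM; thiol-reactive compounds lower the probe fluorescence signal.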 The procedure, abridged: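 Curve-fitted percent inhibition (4-parameter Hill) derived from fluorescence, Ex 525/Em 598 nm, scaled with Acetyl-MSTI and MSTI; 1 h incubation at room temperature.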
In assay [5] the test system is Nanoluciferase (engineered Oplophorus gracilirostris luciferase). Nature of the assay: Primary Nanoluciferase (NLuc) qHTS assay for identification of artifact compounds. (AID 1845222).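 Further: NLuc secreted into diluted conditioned medium of S16 cells; series mostly up to about 54 µM; 0% = DMSO and -100% = no enzyme.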 The procedure, abridged:
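Using secreted nanoluciferase in S16 culture medium (0.22 um filtered, 1:55 dilution), compounds were preincubated 15 min at RT. Signal was generated with Nano-Glo reagent (1:100) over 5 min.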

Assay [6] in a line: Primary redox qHTS assay for identification of artifact compounds. (AID 1845223). Further: potency means the concentration at half of the fitted maximal effect.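 On redox activity (% of DA3003): 0% = DMSO and 100% = reference compound.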 The procedure, abridged:
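Amplex Red (25 uM) and HRP (250 mU/mL) in HBSS, with compounds for 15 min, then 250 uM DTT for 30 min, room temperature, dark. Fluorescence 525/598 nm read; normalized to DMSO and 10 uM DA3003; Hill fit.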

Results on 24 molecules are retold here after PubChem BioAssay (NCATS).

Several values for one entry are separate records, joined by “and”; a condition that tells them apart may be missing. Equal entries are not always repeated. Records with an inconclusive call do not appear. Some structures have more than one record in an assay (separate samples or runs), and their calls can disagree. Activity calls are given as the source filed them. The call rests on the fitted dose curve; in most records, active means well fitted curve in the direction sought with a large enough effect; inconclusive means small, poorly fitted or top-dose-only effect, or another doubt; inactive means no such curve, though single readings can be large; an effect the other way counts as inactive or inconclusive.

Sequence of Glutathione peroxidase 1 (Homo sapiens) (P07203 whole entry, looked up): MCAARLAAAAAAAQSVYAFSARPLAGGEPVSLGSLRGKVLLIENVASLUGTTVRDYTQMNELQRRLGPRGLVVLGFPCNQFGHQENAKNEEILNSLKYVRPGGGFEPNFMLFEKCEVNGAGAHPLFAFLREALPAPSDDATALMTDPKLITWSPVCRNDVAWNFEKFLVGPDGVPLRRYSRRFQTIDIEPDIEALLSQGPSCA
Sequence of Phospholipid hydroperoxide glutathione peroxidase GPX4 (Homo sapiens) (P36969 whole entry, looked up): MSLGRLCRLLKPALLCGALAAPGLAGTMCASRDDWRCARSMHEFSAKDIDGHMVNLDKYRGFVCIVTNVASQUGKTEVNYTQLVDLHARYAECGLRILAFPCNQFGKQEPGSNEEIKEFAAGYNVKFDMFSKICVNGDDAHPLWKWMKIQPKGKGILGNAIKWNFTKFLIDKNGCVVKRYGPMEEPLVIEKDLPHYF

In the case of `C=C1C(=O)O[C@@H]2[C@H]1CC[C@H](C)[C@]1(CCC(=O)O1)C2(C)O` (some centres undefined), the Potency entry in assay [1], in assay [2], in assay [3], in assay [4], in assay [5] and in assay [6] was “inactive” each time.
As for `C=CC(C)(O)CC/C=C(\C)C(=O)OC1C(O)C(CO)OC(OC(=O)C23CCC(C)(C)CC2C2=CCC4C5(C)CCC(OC6OC(COC7OCC(OC(C)=O)C(O)C7OC7OC(COC(C)=O)C(O)C(O)C7OC(C)=O)C(O)C(O)C6OC6OCC(O)C(O)C6O)C(C)(C)C5CCC4(C)C2(C)C(O)C3O)C1OC1OCC(OC2OCC(O)C(OC3OCC(O)C(O)C3O)C2O)C(O)C1O` (centres undefined), the activity, negative = inhibition is -15.5% [at 9.52 µM] (inactive) in assay [1] and 0% [at 6.45 µM] (inactive) in assay [5]. The outcome in assay [2] is “inactive [at 9.73 µM]”; in assay [3], “inactive [at 6.45 µM]”. Moreover, the activity change, negative = thiol reactive in assay [4] was 140% [at 6.41 µM] (inactive). The redox activity (% of DA3003) in assay [6] is 4.4% [at 6.41 µM] (inactive).
`C=C(C)C(=O)O[C@H]1[C@H]2C(=C)C(=O)O[C@@H]2C[C@@H](C)[C@@H]2O[C@@H]2C(=O)[C@](C)(O)[C@@H]1OC(=O)C(=C)C`: the Potency entry in assay [1], in assay [2], in assay [3], in assay [4], in assay [5] and in assay [6] was “inactive” each time.
In the case of `NCC(CNc1nc(Nc2cccc(NC(=O)N3CCCC3)c2)ncc1I)C(=O)c1cccs1` (centres undefined), the Potency entry in assay [1], in assay [2], in assay [3], in assay [4], in assay [5] and in assay [6] was “inactive” throughout.
`COc1ccc(-c2csc(NC(=O)[C@H]3CCCCN3S(=O)(=O)c3ccc(C)cc3)n2)cc1`: the Potency entry in assay [1], in assay [2], in assay [3], in assay [4], in assay [5] and in assay [6] was “inactive” throughout.
Turning to `CC(=O)c1ccc2c(c1)[C@H](NC(=O)c1ccc(F)c(Cl)c1)[C@H](O)C(C)(C)O2`, the Potency result in assay [1], in assay [2], in assay [3], in assay [4], in assay [5] and in assay [6] was “inactive” throughout.
In the case of `COc1cc(N2CCC(N)CC2)ccc1Nc1ncc(Cl)c(-c2c[nH]c3ccccc23)n1`, the Potency result in assay [1], in assay [2], in assay [3], in assay [5] and in assay [6] was “inactive” throughout. Moreover, the Potency in assay [4] was 1.89 µM (active).
`C[C@H](Oc1cc(-n2cnc3ccc(CN4CCN(C)CC4)cc32)sc1C(N)=O)c1ccccc1C(F)(F)F`: the Potency result in assay [1], in assay [2], in assay [3], in assay [4], in assay [5] and in assay [6] was “inactive” throughout.
As to `FC(F)(F)c1ccccc1-c1cc(C(F)(F)F)c2nc(C3=NOC4(CCCCC4)C3)[nH]c2c1`, the Potency entry in assay [1], in assay [2], in assay [3], in assay [4], in assay [5] and in assay [6] was “inactive” each time.
With `C/C=C/C=C/C=C/C(=O)O[C@@H]1C=C(CO)C(O)(C(=O)OC)[C@@]2(C)CCCC(C)(C)C12` (some centres undefined), the Potency result in assay [1], in assay [2], in assay [3], in assay [4], in assay [5] and in assay [6] was “inactive” in each case.
In the case of `C=CC(=O)N1CCC(Oc2cc3c(Nc4ccc(Cl)c(Cl)c4F)ncnc3cc2OC)CC1`, the Potency entry in assay [1], in assay [2], in assay [3], in assay [4], in assay [5] and in assay [6] was “inactive” in each case.
With `CC1OC(=O)C[C@@H]2C(C(=O)O)=CO[C@@H](O[C@H]3O[C@H](CO)[C@@H](O)[C@H](O)[C@H]3O)[C@H]12` (some centres undefined), the Potency entry in assay [1], in assay [2], in assay [3], in assay [4], in assay [5] and in assay [6] was “inactive” in each case.
With `C=C1CC[C@@H]2[C@](C)(CO)[C@H](O)CC[C@@]2(C)[C@@H]1CC(O)C1=CCOC1=O` (some centres undefined), the Potency entry in assay [1], in assay [2], in assay [3], in assay [4], in assay [5] and in assay [6] was “inactive” throughout.
As to `Cc1c(C2=CCN(C(=O)N(C)C(C)C)CC2)nnn1-c1cccnc1F`, the Potency result in assay [1], in assay [2], in assay [3], in assay [4], in assay [5] and in assay [6] was “inactive” throughout.
As for `CN1c2c(nc(N)[nH]c2=O)NC[C@@H]1CNc1ccc(C(=O)N[C@@H](CCC(=O)O)C(=O)O)cc1`, the Potency entry in assay [1], in assay [3], in assay [4], in assay [5] and in assay [6] was “inactive” each time. Also, the Potency entry in assay [2] was “inactive and 1.24 µM (active)”.
Consider `CC1=CC2/C=C(\C)CCC3OC(C)(C)OC3CCC(=O)C23C(=O)NC(CC(C)C)C3C1C` (centres undefined), for which the Potency entry in assay [1], in assay [2], in assay [3], in assay [4], in assay [5] and in assay [6] was “inactive” throughout.
With `CCOC(=O)c1ccc(OCCC2CCN(c3ccc(C)nn3)CC2)cc1`, the Potency result in assay [1], in assay [2], in assay [3], in assay [4], in assay [5] and in assay [6] was “inactive” throughout.
In the case of `C=C1CC2[C@@]3(C)C=CC(=O)C(C)(C)C3=C(O)C(=O)[C@@]2(C)C2(C(=O)OC)C(=O)C(C)OC(=O)[C@@]12C` (some centres undefined), the Potency entry in assay [1], in assay [2], in assay [3], in assay [4], in assay [5] and in assay [6] was “inactive” throughout.
Turning to `C=C1C(=O)O[C@H]2C[C@@H](C)[C@@H]3CCC(=O)[C@@]3(C)C[C@H]12`, the Potency result in assay [1], in assay [2], in assay [3], in assay [4], in assay [5] and in assay [6] was “inactive” each time.
As for `COc1ccccc1S(=O)(=O)Nc1ccc2c(c1)CN(C)C(=O)N2`, the Potency result in assay [1], in assay [2], in assay [3], in assay [4], in assay [5] and in assay [6] was “inactive” in each case.
As to `CC(=O)O[C@H]1[C@@]2(O)C[C@H](C)[C@H](OC(=O)c3ccccc3)[C@@H]2[C@@H](OC(=O)CO)[C@]2(OC(C)=O)C[C@H]3C(=O)C(C)(C)C[C@@H]3[C@@]1(C)[C@H]2OC(C)=O`, the Potency entry in assay [1], in assay [2], in assay [3], in assay [4], in assay [5] and in assay [6] was “inactive” throughout.
In the case of `CC(C)CCNc1ncccc1C(=O)N1CCN(Cc2ccccc2)CC1`, the Potency entry in assay [1], in assay [2], in assay [3], in assay [4], in assay [5] and in assay [6] was “inactive” in each case.
As for `Cc1ccc(-c2c(C(=O)CCl)n(CCCO)c3ncnc(N)c23)cc1`, the Potency result in assay [1], in assay [2], in assay [3], in assay [4] and in assay [5] was “inactive” in each case. In assay [6], the Potency is 15 µM (active).
In the case of `CCC(C)C(=O)O[C@H]1[C@H](O)[C@@]2(COC(C)=O)C(CC1(C)C)C1=CCC3[C@@]4(C)CC[C@H](O[C@@H]5O[C@H](C(=O)O)[C@@H](O)[C@H](O)[C@H]5O)[C@@](C)(CO)C4CC[C@@]3(C)[C@]1(C)C[C@@H]2O` (some centres undefined), the Potency result in assay [1] and in assay [2] was “inactive” throughout. Moreover, in assay [3], the outcome was “inactive [at 11.6 µM]”. In addition, the activity change, negative = thiol reactive in assay [4] was 57.8% [at 11.5 µM] (inactive). For the same molecule, in assay [5], the activity, negative = inhibition was 3.16% [at 11.6 µM] (inactive). Besides, in assay [6], the redox activity (% of DA3003) was 14.3% [at 11.5 µM] (inactive).
